Tested on: Vero E6 infected with SARS-CoV-2
Experiment: inhibition of SARS-CoV-2 cytopathic effect; higher = more antiviral protection, active = above 15
Settings: 48 h

Measured: inhibition of SARS-CoV-2 cytopathic effect

CC(=O)Nc1nnc(S(N)(=O)=O)s1 [acetazolamide]
inactive: 1 nM -0.16% | 8.33 nM -1.99% | 100 nM -1.3% | 833.33 nM -2.21% | 10000 nM -1.25%

C[C@H](CCC(=O)NCCS(=O)(=O)O)[C@H]1CC[C@H]2[C@@H]3[C@H](O)C[C@@H]4C[C@H](O)CC[C@]4(C)[C@H]3C[C@H](O)[C@]12C [taurocholate]
inactive: 1 nM -8.93% | 8.33 nM -4.1% | 100 nM -6.72% | 833.33 nM -7.82% | 10000 nM -8.38%

O=Cc1cn(Cc2ccc(Cl)cc2)c2ccccc12 [oncrasin-1]
inactive: 1 nM 1.13% | 8.33 nM -1.86% | 100 nM 2.77% | 833.33 nM 2.11% | 10000 nM 2.76%

CC(C)(C)NCC(O)COc1ccc(NC(=O)NC2CCCCC2)cc1 (stereo not given) [talinolol]
inactive: 1 nM 0.2% | 8.33 nM -2.2% | 100 nM -0.81% | 833.33 nM 0.83% | 10000 nM 0.7%

Cc1ccc(-c2c(-c3nn(C)c4ncnc(N5CC[C@H](N6CCCCC6)C5)c34)cnn2C)cc1
inactive: 1 nM -0.9% | 8.33 nM -0.84% | 100 nM 0.89% | 833.33 nM -2.4% | 10000 nM -0.65%

Cc1c[nH]c2ncnc(N3CCC(CN)(C(=O)Nc4cccc(OC(=O)N(C)C)c4)CC3)c12
inactive: 1 nM -0.02% | 8.33 nM -1.69% | 100 nM 4.07% | 833.33 nM -0.25% | 10000 nM 5.79%

Nc1ncnc2c1c(-c1ccc(Cl)cc1)nn2-c1cccc(-c2cnnn2Cc2cccc(-c3ccccc3)c2)c1
inactive: 1 nM -2.81% | 8.33 nM -0.01% | 100 nM -1.05% | 833.33 nM -2.27% | 10000 nM -0.83%

Cc1cc2ncc(C(=O)NCC(C)(C)NCC(=O)N3CCC[C@H]3C#N)cn2n1 [anagliptin]
inactive: 1 nM -0.17% | 8.33 nM -0.56% | 100 nM -0.23% | 833.33 nM 0.84% | 10000 nM 0.07%

C=CC(=O)Nc1ccc2ncnc(Nc3ccc(OCc4cccc(F)c4)c(Cl)c3)c2c1
inactive: 1 nM -1.9% | 8.33 nM 1.55% | 100 nM -0.97% | 833.33 nM -0.61% | 10000 nM -3.89%

C[C@H](CCC(=O)O)[C@H]1CC[C@H]2[C@@H]3[C@@H](O)C[C@@H]4C[C@H](O)CC[C@]4(C)[C@H]3CC[C@]12C [ursodiol]
inactive: 1 nM 0.455% | 8.33 nM 1.77% | 100 nM 3.56% | 833.33 nM 1.38% | 10000 nM 0.145%

O=C(Nc1cccc(C(F)(F)F)c1)Nc1ccc(Br)cc1-c1nnn[nH]1
inactive: 1 nM 1.75% | 8.33 nM 3.12% | 100 nM 2.2% | 833.33 nM 3.69% | 10000 nM 4.81%

Cc1c(N(C)C)c(=O)n(-c2ccccc2)n1C [amidopyrine]
inactive: 1 nM -14.8% | 8.33 nM -9.18% | 100 nM -12% | 833.33 nM -13.2% | 10000 nM -11.7%

COc1ccccc1OCCNCC(O)COc1cccc2[nH]c3ccccc3c12 (stereo not given) [carvedilol]
inactive: 1 nM 2.73% | 8.33 nM 3.88% | 100 nM 0.32% | 833.33 nM -1.02% | 10000 nM -1.85%

COc1ccc(CNC(=O)c2sc3nc(C)cc(C)c3c2N)cc1
inactive: 1 nM 1.68% | 8.33 nM 2.93% | 100 nM 2.17% | 833.33 nM 2.96% | 10000 nM 2.28%

O=c1[nH]c2ccccc2n1C1CCN(CCOc2ccccc2)CC1 [oxiperomide]
inactive: 1 nM -1.51% | 8.33 nM -1.1% | 100 nM -2.1% | 833.33 nM -0.51% | 10000 nM 2.21%

COc1ccc(CCC(=O)Nc2nc3ccc(Cl)cc3s2)cc1OC
inactive: 1 nM -2.56% | 8.33 nM -3.14% | 100 nM -2.66% | 833.33 nM 0.12% | 10000 nM 0.38%

CCOC(=O)[C@H](CCc1ccccc1)N[C@H]1CCc2ccccc2N(CC(=O)O)C1=O [benazepril]
inactive: 1 nM 2.45% | 8.33 nM 4.14% | 100 nM 3.52% | 833.33 nM -1.12% | 10000 nM 1.56%

CCC1(c2ccccc2)C(=O)N(COC)C(=O)N(COC)C1=O [eterobarb]
inactive: 1 nM -0.71% | 8.33 nM 0.82% | 100 nM -1.29% | 833.33 nM -0.57% | 10000 nM 0.84%

O=C(O)c1cc(=O)[nH]c(=O)[nH]1 [orotic-acid]
inactive: 1 nM -2.95% | 8.33 nM 1.49% | 100 nM -1% | 833.33 nM 0.78% | 10000 nM 0.21%

NS(=O)(=O)c1cccc2c1c([N+](=O)[O-])cc1nc(O)c(O)nc12
inactive: 1 nM 2.79% | 8.33 nM 2.79% | 100 nM 2.47% | 833.33 nM 1.7% | 10000 nM -1.01%

CCCCN(CCCC)CCCOC(=O)c1ccc(N)cc1 [butacaine]
inactive: 1 nM 1.8% | 8.33 nM 5.07% | 100 nM 2.1% | 833.33 nM -1.71% | 10000 nM -2.04%

Cc1sc2c(c1C)C(c1ccc(Cl)cc1)=N[C@@H](CC(=O)Nc1ccc(O)cc1)c1nnc(C)n1-2
inactive: 1 nM 1.01% | 8.33 nM 0.43% | 100 nM -1.47% | 833.33 nM -3.68% | 10000 nM -9.86%

O=C(O)c1ccc(S(=O)(=O)N(Cl)Cl)cc1 [halazone]
inactive: 1 nM -0.04% | 8.33 nM 2.43% | 100 nM -0.73% | 833.33 nM -4.46% | 10000 nM -0.76%

Cc1cc(NC(=O)NCCN2CCC(O)(Cc3ccccc3)CC2)c2ccccc2n1 [palosuran]
inactive: 1 nM -0.45% | 8.33 nM 0.24% | 100 nM 0.95% | 833.33 nM 2.2% | 10000 nM 1.86%

C/C(O)=C(\C#N)C(=O)Nc1ccc(C(F)(F)F)cc1 [teriflunomide]
inactive: 1 nM 3.27% | 8.33 nM 1.99% | 100 nM 1.22% | 833.33 nM -3.04% | 10000 nM 1.1%

Cc1[nH]c2ccc(Cl)cc2c1C1=CCNCC1
inactive: 1 nM 0.44% | 8.33 nM 2.01% | 100 nM -0.51% | 833.33 nM 1.48% | 10000 nM 10.1%

COc1ccc2cccc(N3CCN(CCNC(=O)c4ccc(F)cc4)CC3)c2c1
inactive: 1 nM -1.86% | 8.33 nM -0.57% | 100 nM 0.77% | 833.33 nM 0.7% | 10000 nM -3.37%

COCC1=C(C(=O)O)N2C(=O)[C@@H](NC(=O)/C(=N\OC)c3csc(N)n3)[C@H]2SC1 [cefpodoxime]
inactive: 1 nM -1.12% | 8.33 nM -1.09% | 100 nM -1.76% | 833.33 nM -0.98% | 10000 nM -1.12%

CC1CCc2c(N3CCC(O)CC3)c(F)cc3c(=O)c(C(=O)O)cn1c23 (stereo not given) [nadifloxacin]
inactive: 1 nM 3.29% | 8.33 nM 1.42% | 100 nM 0.26% | 833.33 nM 3.52% | 10000 nM 2.69%

O=C(Cc1ccc(-c2ccccc2)cc1)Nc1ccccn1 [difenpiramide]
inactive: 1 nM 2.42% | 8.33 nM 3.03% | 100 nM -1.56% | 833.33 nM 6.97% | 10000 nM 14.8%

N#C/C(=C\c1ccc(O)c(O)c1)C(=O)OCCc1cccs1
inactive: 1 nM 1.43% | 8.33 nM 1.78% | 100 nM 7.36% | 833.33 nM -1.53% | 10000 nM 1.2%

CCOC(=O)Nc1ccc2c(c1)N(C(=O)CCN1CCOCC1)c1ccccc1S2 [moracizine]
inactive: 1 nM 0.84% | 8.33 nM 3.43% | 100 nM -0.23% | 833.33 nM 2.61% | 10000 nM 5.32%

CCN(CC)CCOCCOC(=O)C(CC)(CC)c1ccccc1 [oxelaidin]
inactive: 1 nM -3.54% | 8.33 nM 0.15% | 100 nM 0.38% | 833.33 nM -0.56% | 10000 nM 0.38%

C[C@@]1(c2cc(-c3cncnc3)c(F)cc2F)CCSC(N)=N1
inactive: 1 nM -0.91% | 8.33 nM -3.4% | 100 nM -0.51% | 833.33 nM -2% | 10000 nM -3.12%

O=C(c1ccc(F)cc1)C1CCN(CCCCc2ccccc2)CC1 [4-(4-fluorobenzoyl)-1-(4-phenylbutyl)-piperidine]
inactive: 1 nM -4.06% | 8.33 nM -1.58% | 100 nM -0.19% | 833.33 nM 1.25% | 10000 nM -4.47%

OC(CCN1CCCCC1)(c1ccccc1)C1CC2C=CC1C2 (stereo not given) [biperiden]
inactive: 1 nM 0.1% | 8.33 nM -0.07% | 100 nM 0.23% | 833.33 nM -2.88% | 10000 nM -2%

O=c1[nH]c([C@@H]2CCCN2)nc2c1oc1ccc(Cl)cc12
inactive: 1 nM -0.27% | 8.33 nM 0.12% | 100 nM 1.61% | 833.33 nM -0.54% | 10000 nM -2.54%

COc1cc(Nc2c(C#N)cnc3cc(OCCCN4CCN(C)CC4)c(OC)cc23)c(Cl)cc1Cl [bosutinib]
inactive: 1 nM 0.33% | 8.33 nM -1.8% | 100 nM -1.97% | 833.33 nM -8.27% | 10000 nM -7.97%

NCC1OC(C23CC4CC(CC(C4)C2)C3)Cc2c1ccc(O)c2O (stereo not given)
inactive: 1 nM 0.67% | 8.33 nM 0.56% | 100 nM 2.31% | 833.33 nM 1.57% | 10000 nM -6.39%

COC(=O)CCc1ccc(OCC(O)CNC(C)C)cc1 (stereo not given) [esmolol]
inactive: 1 nM 0.17% | 8.33 nM 0.64% | 100 nM -0.39% | 833.33 nM 0.07% | 10000 nM -0.39%

COCCOc1cnc2ccn([C@H](C)c3nnc4c(F)cc(-c5cnn(C)c5)cn34)c(=O)c2c1
inactive: 1 nM -0.43% | 8.33 nM -1.31% | 100 nM 0.19% | 833.33 nM -0.75% | 10000 nM -0.37%

Source: the supplement of paper PMC13380429
